Targets with a hit are over-represented here; the source holds about 8,800 in all. About 0.5% of all pairs of compound and target were hits. Unmarked numbers belong to inactive results.
What was measured:
Experiment in all cases: log2 fold change, soluble protein after heating vs DMSO (PISA); higher = thermal stabilisation; K562 lysate, 10 uM; active = over 0.2 and 3.5 SD of the protein, either way, in both replicates (recomputed)
[1] = compound: NCC(=O)Nc1ccc(-n2nc(C(F)(F)F)cc2-c2ccc3c(ccc4ccccc43)c2)cc1
Method in brief: (§1)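 To prepare the extract, K562 pellets were dounce-homogenised in PBS pH 7.4 with 1 mM MgCl2, giving crude material at 1 mg/mL protein. This was treated with 10 μM compound for 30 min, then heated in aliquots for 3 min over 48°C-58°C before pooling and addition of NP-40 to 0.5% at 4°C. Centrifugation at 21,000xg for 90 min left soluble protein in the supernatant, which TMTpro 16plex LC-MS/MS quantified with equalised channel sums. Results are log-two fold changes in thermal stability compared with solvent controls, from duplicates.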

vorinostat = compound: O=C(CCCCCCC(=O)Nc1ccccc1)NO [vorinostat]
Method in brief: as §1

silmitasertib = compound: O=C(O)c1ccc2c(c1)nc(Nc1cccc(Cl)c1)c1ccncc12 [silmitasertib]
Method in brief: as §1

[2] = compound: O=C1NC(=O)C(c2cnc3ccccn23)=C1c1cn2c3c(cc(F)cc13)CN(C(=O)N1CCCCC1)CC2
Method in brief: as §1

entospletinib = compound: c1cn2cc(-c3ccc4cn[nH]c4c3)nc(Nc3ccc(N4CCOCC4)cc3)c2n1 [entospletinib]
Method in brief: as §1

Chain of UniProt Q6PHR2 (Q6PHR2 whole entry, looked up): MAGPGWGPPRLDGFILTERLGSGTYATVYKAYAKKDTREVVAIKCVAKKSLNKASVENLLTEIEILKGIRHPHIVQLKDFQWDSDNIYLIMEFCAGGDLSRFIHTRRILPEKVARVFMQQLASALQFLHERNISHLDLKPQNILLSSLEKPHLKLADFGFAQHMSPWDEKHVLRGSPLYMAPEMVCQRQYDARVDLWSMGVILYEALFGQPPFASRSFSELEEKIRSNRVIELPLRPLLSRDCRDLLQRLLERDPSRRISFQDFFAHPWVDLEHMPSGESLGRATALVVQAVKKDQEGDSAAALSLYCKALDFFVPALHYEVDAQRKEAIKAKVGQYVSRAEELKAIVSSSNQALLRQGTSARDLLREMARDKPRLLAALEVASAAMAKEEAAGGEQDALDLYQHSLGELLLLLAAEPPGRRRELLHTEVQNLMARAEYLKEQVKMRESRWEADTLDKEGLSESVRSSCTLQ
Chain of UniProt Q70CQ2 (Q70CQ2 whole entry, looked up): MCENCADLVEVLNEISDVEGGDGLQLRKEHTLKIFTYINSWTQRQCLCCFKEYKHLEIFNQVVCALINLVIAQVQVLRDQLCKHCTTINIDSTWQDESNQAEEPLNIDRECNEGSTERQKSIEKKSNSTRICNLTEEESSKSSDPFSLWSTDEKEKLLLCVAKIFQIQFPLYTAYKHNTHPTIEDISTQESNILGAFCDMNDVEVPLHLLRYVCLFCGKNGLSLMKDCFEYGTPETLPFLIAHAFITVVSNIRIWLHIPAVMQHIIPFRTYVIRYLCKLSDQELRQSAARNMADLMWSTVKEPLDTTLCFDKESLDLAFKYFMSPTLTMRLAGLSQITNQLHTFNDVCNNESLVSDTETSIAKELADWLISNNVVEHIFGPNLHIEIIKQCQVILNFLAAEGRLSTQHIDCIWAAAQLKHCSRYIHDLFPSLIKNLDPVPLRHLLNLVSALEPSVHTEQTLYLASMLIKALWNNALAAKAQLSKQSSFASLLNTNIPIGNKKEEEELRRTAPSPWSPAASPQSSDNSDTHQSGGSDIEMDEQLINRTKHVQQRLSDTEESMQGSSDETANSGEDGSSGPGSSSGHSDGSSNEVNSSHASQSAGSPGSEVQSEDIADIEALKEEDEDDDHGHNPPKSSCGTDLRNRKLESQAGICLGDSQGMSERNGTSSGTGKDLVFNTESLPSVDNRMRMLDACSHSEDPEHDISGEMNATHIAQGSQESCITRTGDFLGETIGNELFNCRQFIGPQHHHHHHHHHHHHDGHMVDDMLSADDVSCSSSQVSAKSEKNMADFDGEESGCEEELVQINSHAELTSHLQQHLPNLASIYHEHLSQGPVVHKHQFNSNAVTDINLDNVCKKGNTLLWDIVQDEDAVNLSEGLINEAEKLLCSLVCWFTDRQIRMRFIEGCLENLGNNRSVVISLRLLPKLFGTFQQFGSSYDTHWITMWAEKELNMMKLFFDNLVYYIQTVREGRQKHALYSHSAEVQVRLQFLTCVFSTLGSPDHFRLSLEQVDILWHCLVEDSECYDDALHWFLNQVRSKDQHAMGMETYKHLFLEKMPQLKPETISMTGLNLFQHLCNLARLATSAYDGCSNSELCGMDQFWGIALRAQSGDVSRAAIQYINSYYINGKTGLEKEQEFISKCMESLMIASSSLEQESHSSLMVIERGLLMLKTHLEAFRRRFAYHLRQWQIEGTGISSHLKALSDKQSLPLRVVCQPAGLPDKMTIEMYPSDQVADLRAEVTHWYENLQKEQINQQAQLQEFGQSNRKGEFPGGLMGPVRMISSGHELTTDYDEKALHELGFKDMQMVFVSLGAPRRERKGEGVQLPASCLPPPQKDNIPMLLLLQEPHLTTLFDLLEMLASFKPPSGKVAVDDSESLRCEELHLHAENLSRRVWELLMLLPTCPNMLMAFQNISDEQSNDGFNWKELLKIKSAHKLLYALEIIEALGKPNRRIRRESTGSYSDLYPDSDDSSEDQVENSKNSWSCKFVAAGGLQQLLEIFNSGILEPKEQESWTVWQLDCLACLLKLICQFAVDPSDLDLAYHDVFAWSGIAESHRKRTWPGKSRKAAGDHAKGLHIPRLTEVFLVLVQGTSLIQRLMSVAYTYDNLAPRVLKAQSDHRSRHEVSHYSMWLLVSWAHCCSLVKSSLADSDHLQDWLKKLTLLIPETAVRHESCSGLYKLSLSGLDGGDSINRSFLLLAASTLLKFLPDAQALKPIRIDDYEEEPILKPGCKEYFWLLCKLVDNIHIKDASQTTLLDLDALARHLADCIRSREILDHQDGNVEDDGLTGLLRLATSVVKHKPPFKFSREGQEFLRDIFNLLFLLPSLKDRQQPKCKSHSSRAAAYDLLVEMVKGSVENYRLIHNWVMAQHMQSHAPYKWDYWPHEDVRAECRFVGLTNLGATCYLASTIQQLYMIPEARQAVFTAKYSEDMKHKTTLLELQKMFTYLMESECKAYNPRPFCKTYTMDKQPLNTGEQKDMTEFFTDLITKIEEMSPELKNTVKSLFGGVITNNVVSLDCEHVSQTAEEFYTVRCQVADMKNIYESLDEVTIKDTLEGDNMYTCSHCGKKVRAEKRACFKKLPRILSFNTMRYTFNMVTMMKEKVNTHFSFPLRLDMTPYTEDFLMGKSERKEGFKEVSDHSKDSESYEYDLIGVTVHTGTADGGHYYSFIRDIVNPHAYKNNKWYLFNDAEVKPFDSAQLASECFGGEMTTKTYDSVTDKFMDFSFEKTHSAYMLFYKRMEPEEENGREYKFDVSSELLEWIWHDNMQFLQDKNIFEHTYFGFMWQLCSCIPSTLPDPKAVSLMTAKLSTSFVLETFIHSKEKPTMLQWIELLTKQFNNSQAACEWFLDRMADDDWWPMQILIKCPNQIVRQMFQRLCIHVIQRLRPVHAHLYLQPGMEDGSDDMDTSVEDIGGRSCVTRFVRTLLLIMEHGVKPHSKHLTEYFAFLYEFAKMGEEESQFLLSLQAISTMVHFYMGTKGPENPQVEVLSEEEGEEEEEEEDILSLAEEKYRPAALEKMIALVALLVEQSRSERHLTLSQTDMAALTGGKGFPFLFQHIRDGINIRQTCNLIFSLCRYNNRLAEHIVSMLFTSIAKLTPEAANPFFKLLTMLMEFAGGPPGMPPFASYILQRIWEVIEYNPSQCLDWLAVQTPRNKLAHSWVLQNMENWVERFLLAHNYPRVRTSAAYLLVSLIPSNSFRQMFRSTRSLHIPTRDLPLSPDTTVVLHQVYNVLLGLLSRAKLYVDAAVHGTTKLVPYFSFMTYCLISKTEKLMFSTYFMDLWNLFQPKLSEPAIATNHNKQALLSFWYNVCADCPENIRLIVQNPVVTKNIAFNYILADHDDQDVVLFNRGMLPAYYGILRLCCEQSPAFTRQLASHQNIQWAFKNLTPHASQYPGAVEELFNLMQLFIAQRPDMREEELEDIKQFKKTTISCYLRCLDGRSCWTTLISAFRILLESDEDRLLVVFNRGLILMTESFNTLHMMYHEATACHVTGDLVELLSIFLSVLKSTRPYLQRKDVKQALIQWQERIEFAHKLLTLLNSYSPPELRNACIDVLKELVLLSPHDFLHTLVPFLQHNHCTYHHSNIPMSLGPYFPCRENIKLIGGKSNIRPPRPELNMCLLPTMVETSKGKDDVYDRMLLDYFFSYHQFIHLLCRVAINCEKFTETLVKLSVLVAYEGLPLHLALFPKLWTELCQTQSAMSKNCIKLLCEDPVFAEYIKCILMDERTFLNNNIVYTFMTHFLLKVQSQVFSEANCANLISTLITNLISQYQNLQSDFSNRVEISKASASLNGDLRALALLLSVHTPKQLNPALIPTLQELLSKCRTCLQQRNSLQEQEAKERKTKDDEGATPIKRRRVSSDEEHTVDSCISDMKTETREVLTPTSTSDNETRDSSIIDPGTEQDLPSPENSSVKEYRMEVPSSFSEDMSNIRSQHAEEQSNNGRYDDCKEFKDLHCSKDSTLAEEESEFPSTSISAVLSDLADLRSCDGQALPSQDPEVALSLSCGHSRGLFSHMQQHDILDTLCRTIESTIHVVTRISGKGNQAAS
Chain of UniProt Q8TAA9 (Q8TAA9 whole entry, looked up): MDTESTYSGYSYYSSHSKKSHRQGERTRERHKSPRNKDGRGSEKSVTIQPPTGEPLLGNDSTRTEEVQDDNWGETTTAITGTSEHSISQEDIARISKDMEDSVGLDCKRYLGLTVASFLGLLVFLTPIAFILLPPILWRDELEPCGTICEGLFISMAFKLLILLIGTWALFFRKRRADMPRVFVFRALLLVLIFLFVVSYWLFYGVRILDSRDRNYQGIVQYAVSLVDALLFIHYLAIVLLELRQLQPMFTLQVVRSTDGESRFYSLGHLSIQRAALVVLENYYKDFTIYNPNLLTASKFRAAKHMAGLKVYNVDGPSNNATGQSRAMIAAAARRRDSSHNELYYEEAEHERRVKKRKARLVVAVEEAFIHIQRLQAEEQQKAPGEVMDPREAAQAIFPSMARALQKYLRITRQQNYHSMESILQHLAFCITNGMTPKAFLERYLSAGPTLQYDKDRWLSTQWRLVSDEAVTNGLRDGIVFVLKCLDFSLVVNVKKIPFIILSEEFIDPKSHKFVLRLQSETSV

Target | log2 fold change [1] | log2 fold change (vorinostat) | log2 fold change (silmitasertib) | log2 fold change [2] | log2 fold change (entospletinib)
ULK3 isoform 4 (UniProt Q6PHR2) | -0.102 | -0.05 | 0.242 | 0.046 | 0.273
ZYG11A (UniProt Q6WRX3) | – | 0.719 (active) | 0.17 | – | –
USP34 (UniProt Q70CQ2) | 0.005 | -0.208 (active) | 0.05 | -0.012 | -0.005
VANGL1 (UniProt Q8TAA9) | -0.04 | 0.085 | 0.159 | -0.031 | -0.009
ZNF281 (UniProt Q9Y2X9) | – | -0.403 (active) | -0.084 | -0.072 | –
